# Assay results from the supplement of paper PMC9950053.
# Structures can show the parent of a compound that is named as a salt.
# Tested on: Danio rerio larvae (5 dpf)
# Test: habituation (activity change first vs second 5 min of 1-s interval sound, period 17) minus DMSO control (percentage points); higher = larger habituation measure than DMSO larvae
# Details: 10 µM; exposure time: 3 h pre-incubation + 3 h imaging
# Procedure: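 Wild-type 5 dpf zebrafish larvae (n=48 per drug, 96-well plates, 28.5 °C) were exposed to Tocris FDA-approved library compounds at 10 µM (0.1% DMSO) for 3 h before and 3 h during imaging. Images were taken every 6 s during visual (moving coloured lines) and acoustic stimuli, and larvae were tracked with the DeepLabCut-based Z-LaP Tracker. Each behavioural measure is the treated-group mean minus the DMSO vehicle control mean (n=844), in percentage points. This mapping covers compounds with 4-character plate codes.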
row,Structure (SMILES),habituation
1,CC(O)(CS(=O)(=O)c1ccc(F)cc1)C(=O)Nc1ccc(C#N)c(C(F)(F)F)c1 (stereo unspecified) [Bicalutamide],-6.13
2,CCN(C)C(=O)Oc1cccc([C@H](C)N(C)C)c1 [Rivastigmine tartrate],0.0925
3,COc1cc2c(cc1OC)C1CC(=O)C(CC(C)C)CN1CC2 (stereo unspecified) [Tetrabenazine],0.576
4,N[C@@H]1C[C@H]1c1ccccc1 [Tranylcypromine hydrochloride],-2.8
5,C=C1C[C@@H]2[C@H](CC[C@]3(C)C(=O)CC[C@@H]23)[C@@]2(C)C=CC(=O)C=C12 [Exemestane],-2.71
6,CC(C)C[C@H]1C(=O)N2CCC[C@H]2[C@]2(O)O[C@](NC(=O)[C@@H]3C=C4c5cccc6[nH]c(Br)c(c56)C[C@H]4N(C)C3)(C(C)C)C(=O)N12 [Bromocriptine mesylate],-1.05
7,O=c1[nH]c2ccccc2n1C1CCN(CCCC(c2ccc(F)cc2)c2ccc(F)cc2)CC1 [Pimozide],-10.2
8,CN1C[C@H](C(=O)N[C@]2(C)O[C@@]3(O)[C@@H]4CCCN4C(=O)[C@H](Cc4ccccc4)N3C2=O)C[C@@H]2c3cccc4[nH]cc(c34)C[C@H]21 [Dihydroergotamine mesylate],2.38
9,C=CCN1C[C@H](C(=O)N(CCCN(C)C)C(=O)NCC)C[C@@H]2c3cccc4[nH]cc(c34)C[C@H]21 [Cabergoline],5.7
10,Cc1cccc([C@H](C)c2c[nH]cn2)c1C [Dexmedetomidine hydrochloride],-10.4
11,CC[C@@H](C(N)=O)N1CCCC1=O [Levetiracetam],-2
